This is an account of results in PubChem BioAssay (Tox21).

A short description of test [1]: qHTS assay to identify small molecule agonists of the peroxisome proliferator-activated receptor delta (PPARd) signaling pathway - cell viability counter screen (AID 743211). Further: nearly all actives have a fitted effect of over 55% in size. A digest of the protocol: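 Viability of GeneBLAzer PPARd UAS-bla HEK293H cells was assessed after 17 h compound incubation at 37C, using CellTiter-Glo reagent added after the reporter read and luminescence recorded 30 min later.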
A general note: In qHTS, concentration-response curves come from the screen itself.

The target in test [2] is Peroxisome proliferator-activated receptor delta (Homo sapiens) (UniProt Q03181). In words: qHTS assay to identify small molecule agonists of the peroxisome proliferator-activated receptor delta (PPARd) signaling pathway (AID 743212; calls by dose curve). In a few lines:
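Quantitative high-throughput agonist screen in a HEK293H beta-lactamase reporter line under UAS control. Compounds in DMSO, at 37 C. Fluorescence read after 2 h with FRET substrate at room temperature.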

Test [3] is described as follows: qHTS assay to identify small molecule antagonists of the peroxisome proliferator-activated receptor delta (PPARd) signaling pathway - cell viability counter screen (AID 743213). Further: nearly all actives have a fitted effect of over 50% in size. In a few lines: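 Cytotoxicity counter screen: CellTiter-Glo luminescence read 30 min after addition, in the same wells as the reporter assay. There, PPARd UAS-bla HEK293H cells (3000/well) were treated 17 h at 37 C with compound and 300 nM L165041.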

In test [4] the target is Peroxisome proliferator-activated receptor delta (Homo sapiens) (UniProt Q03181). The experiment in a line: qHTS assay to identify small molecule antagonists of the peroxisome proliferator-activated receptor delta (PPARd) signaling pathway (AID 743215; active means well fitted inhibition curve with a large enough effect in the signal ratio in the repeat runs, not every such curve was filed as active; the % refers to the signal ratio;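 further: cells stimulated with agonist L165041 at 300 nM final during compound exposure; series mostly up to about 62 µM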). In a few lines:
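HEK293H UAS-bla, PPARd; agonist L165041 300 nM final with cpd in DMSO; 37 C 17 h; FRET substrate, RT 2 h; fluorescence intensity.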

Test [5] addresses Bile acid receptor (Homo sapiens) (UniProt Q96RI1). The experiment in a line: qHTS assay to identify small molecule antagonists of the farnesoid-X-receptor (FXR) signaling pathway (AID 743217; active means well fitted inhibition curve with a large enough effect in the signal ratio in the repeat runs, not every such curve was filed as active; the % refers to the signal ratio). A digest of the protocol: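 GeneBLAzer FXR-UAS-bla HEK 293T, CDCA-stimulated (50 uM final). Compound treatment 16 h, 37 °C. Detection: beta-lactamase cleavage of B/G FRET substrate, fluorescence.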

The nature of test [6]: qHTS assay to identify small molecule agonists of the farnesoid-X-receptor (FXR) signaling pathway - cell viability counter screen (AID 743218). Further: nearly all actives have a fitted effect of over 45% in size. A digest of the protocol:
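Parallel cytotoxicity test: compound-treated (16 h, 37 C) HEK 293T FXR-bla reporter cells were lysed with CellTiter-Glo and luminescence recorded.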

The target of test [7] is Bile acid receptor (Homo sapiens) (UniProt Q96RI1). In words: qHTS assay to identify small molecule agonists of the farnesoid-X-receptor (FXR) signaling pathway (AID 743220; active means well fitted activation curve with a large enough effect in the signal ratio in the repeat runs, not every such curve was filed as active; the % refers to the signal ratio; further: potency means the concentration at half of the fitted maximal effect). In a few lines: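 Beta-lactamase reporter under UAS control in GeneBLAzer FXR HEK 293T cells (5000/well) measured with LiveBLAzer FRET substrate after 2 h at room temperature. Compound exposure lasted 16 h at 37C.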

The nature of test [8]: qHTS assay to identify small molecule antagonists of the farnesoid-X-receptor (FXR) signaling pathway - cell viability counter screen (AID 743221; active means well fitted cell-killing curve with a large enough effect in the repeat runs, not every such curve was filed as active; further: nearly all actives have a fitted effect of over 50% in size). In a few lines:
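Quantitative HTS of the Tox21 10K library run in parallel with the beta-lactamase reporter read. HEK 293T cells carrying a UAS-driven bla reporter got compound and 50 uM CDCA (final) for 16 h; ATP-based luminescence followed.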

Test [9] addresses Vitamin D3 receptor (Homo sapiens) (UniProt P11473). The experiment in a line: qHTS assay to identify small molecule agonists of the vitamin D receptor (VDR) signaling pathway (AID 743222; calls by dose curve). In a few lines:
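In VDR-bla cells, compound-induced beta-lactamase expression is quantified by FRET substrate fluorescence. Treatment lasts 16 h at 37C; substrate develops 2 h at room temperature.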

The target is the same in test [10]. The experiment in a line: qHTS assay to identify small molecule antagonists of the vitamin D receptor (VDR) signaling pathway (AID 743223; active means well fitted inhibition curve with a large enough effect in the signal ratio in the repeat runs, not every such curve was filed as active; the % refers to the signal ratio). In a few lines: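 Fluorescence from LiveBLAzer B/G FRET substrate, read after 2 h at room temperature, reflects beta-lactamase reporter activity in VDR-bla cells treated 16 h at 37C with compounds and agonist 1alpha,25-dihydroxyvitamin D3 (3 nM final).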

Test [11] in a line: qHTS assay to identify small molecule agonists of the vitamin D receptor (VDR) signaling pathway - cell viability counter screen (AID 743224). Further: series mostly up to about 63 µM; nearly all actives have a fitted effect of over 50% in size. A digest of the protocol:
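Plated VDR-bla cells (4 h, 37C) received compound, incubated 16 h, then LiveBLAzer substrate 2 h RT; CellTiter-Glo added afterwards, luminescence read at 30 min.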

Test [12] is described as follows: qHTS assay to identify small molecule antagonists of the vitamin D receptor (VDR) signaling pathway - cell viability counter screen (AID 743225). Further: nearly all actives have a fitted effect of over 50% in size. In a few lines:
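Cells (VDR-UAS-bla HEK 293T) are plated, rested 4 h at 37C, dosed with compound and 3 nM final 1-alpha,25-dihydroxy vitamin D3, and incubated 16 h. Viability is taken from CellTiter-Glo luminescence in the reporter wells.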

Test [13] in a line: qHTS assay to identify small molecule agonists of the NFkB signaling pathway (AID 1159509; active means well fitted curve in the direction sought with a large enough effect in the signal ratio in the repeat runs, not every such curve was filed as active; the % refers to the signal ratio; further: series mostly up to about 61 µM). In a few lines:
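After overnight attachment, reporter cells received test compounds, DMSO or positive controls and were incubated 5 hr at 37 C. FRET substrate was then added for 1.5 hr at room temperature before dual-emission fluorescence reading.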

Test [14] can be described thus: qHTS assay to identify small molecule agonists of the NFkB signaling pathway - cell viability counter screen (AID 1159515; calls by dose curve; further: series mostly up to about 61 µM; nearly all actives have a fitted effect of over 55% in size). A digest of the protocol: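 Using the same wells as the NFkB reporter read, ME-180 NFkB-bla cells given compounds for 5 hr were assessed for viability via CellTiter-Glo, with luminescence taken after a 30 min room-temperature incubation.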
A short description of test [15]: qHTS assay to identify small molecule agonists of the endoplasmic reticulum stress response signaling pathway (AID 1159516; active means well fitted activation curve with a large enough effect in the signal ratio in the repeat runs, not every such curve was filed as active; the % refers to the signal ratio). In a few lines: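 An ESRE-bla HeLa cell assay: compounds were pin-transferred from DMSO onto overnight-plated cells and left 5 hr at 37 C. Substrate was then loaded for 2 hr at room temperature before reading fluorescence at 460 nm and 530 nm.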

A short description of test [16]: qHTS assay to identify small molecule agonists of the endoplasmic reticulum stress response signaling pathway - cell viability counter screen (AID 1159517; calls by dose curve). In a few lines:
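Counter-screen wells were identical to the reporter wells. Cells were plated at 1,500 per well and dosed for 5 hr, then read for luminescence 30 min after CellTiter-Glo addition.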

A short description of test [17]: qHTS assay to identify small molecule antagonists of the retinoid-related orphan receptor gamma (ROR-gamma) signaling pathway - cell viability counter screen (AID 1159520). Further: nearly all actives have a fitted effect of over 50% in size. In a few lines: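 Tet-on ROR gamma CHO cells were given compounds for 2 hr, then doxycycline hyclate at 1 uM final, and incubated 16 hr at 37 C. Viability was measured as ATP content by CellTiter-Glo luminescence.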

Test [18] addresses Nuclear receptor ROR-gamma (Homo sapiens) (UniProt P51449). In words: qHTS assay to identify small molecule antagonists of the retinoid-related orphan receptor gamma (ROR-gamma) signaling pathway (AID 1159521). In a few lines:
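RORγ antagonism is scored from reduced reporter luminescence in Tet-on CHO cells. Induction used 1 uM final doxycycline hyclate for 16 h at 37 C, following a 2 h compound exposure.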

Test [19] can be described thus: qHTS assay to identify small molecule agonists of the AP-1 signaling pathway - cell viability counter screen (AID 1159525; calls by dose curve; further: nearly all actives have a fitted effect of over 55% in size). A digest of the protocol: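 AP-1-bla ME-180 cells in Opti-MEM with 0.5% dialyzed FBS, compound exposure 5 h at 37 C in 15-point titration. Viability read in the same wells as ATP content by CellTiter-Glo luminescence, normalised to tetra-n-octylammonium bromide and DMSO controls.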

The nature of test [20]: qHTS assay to identify small molecule agonists of the AP-1 signaling pathway (AID 1159526; calls by dose curve).

Records with an inconclusive call do not appear. A number with no mark means an inactive call. Activity calls are given as the source filed them. Unless noted, the call rests on the fitted dose curve; in most records, active means well fitted curve in the direction sought with a large enough effect in the repeat runs; inconclusive means weak or mixed curves; inactive means no such curve, though single readings can be large; an effect the other way counts as inactive or inconclusive.

Peroxisome proliferator-activated receptor delta (Homo sapiens), sequence (Q03181 whole entry, looked up): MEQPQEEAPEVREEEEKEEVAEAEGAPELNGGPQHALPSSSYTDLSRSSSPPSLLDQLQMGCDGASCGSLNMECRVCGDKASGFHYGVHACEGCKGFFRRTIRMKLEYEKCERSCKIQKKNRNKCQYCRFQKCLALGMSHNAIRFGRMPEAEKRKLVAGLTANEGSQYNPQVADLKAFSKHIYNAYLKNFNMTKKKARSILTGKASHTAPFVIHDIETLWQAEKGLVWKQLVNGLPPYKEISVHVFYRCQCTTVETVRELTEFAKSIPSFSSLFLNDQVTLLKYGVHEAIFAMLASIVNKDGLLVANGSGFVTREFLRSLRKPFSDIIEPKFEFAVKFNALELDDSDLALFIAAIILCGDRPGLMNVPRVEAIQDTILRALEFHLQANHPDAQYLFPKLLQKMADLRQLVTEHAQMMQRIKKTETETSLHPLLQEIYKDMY
Vitamin D3 receptor (Homo sapiens), sequence (P11473 whole entry, looked up): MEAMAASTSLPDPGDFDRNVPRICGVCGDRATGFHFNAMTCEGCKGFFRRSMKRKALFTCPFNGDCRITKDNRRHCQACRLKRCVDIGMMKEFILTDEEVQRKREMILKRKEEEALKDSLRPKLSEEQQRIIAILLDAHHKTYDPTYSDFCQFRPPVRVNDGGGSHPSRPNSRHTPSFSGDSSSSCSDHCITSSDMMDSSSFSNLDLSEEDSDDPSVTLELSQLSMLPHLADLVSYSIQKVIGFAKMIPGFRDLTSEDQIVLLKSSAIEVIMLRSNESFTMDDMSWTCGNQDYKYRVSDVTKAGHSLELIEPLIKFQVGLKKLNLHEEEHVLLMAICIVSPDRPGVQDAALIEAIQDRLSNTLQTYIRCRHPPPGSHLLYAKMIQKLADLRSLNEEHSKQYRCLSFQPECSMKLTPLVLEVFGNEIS
Bile acid receptor (Homo sapiens), sequence (Q96RI1 whole entry, looked up): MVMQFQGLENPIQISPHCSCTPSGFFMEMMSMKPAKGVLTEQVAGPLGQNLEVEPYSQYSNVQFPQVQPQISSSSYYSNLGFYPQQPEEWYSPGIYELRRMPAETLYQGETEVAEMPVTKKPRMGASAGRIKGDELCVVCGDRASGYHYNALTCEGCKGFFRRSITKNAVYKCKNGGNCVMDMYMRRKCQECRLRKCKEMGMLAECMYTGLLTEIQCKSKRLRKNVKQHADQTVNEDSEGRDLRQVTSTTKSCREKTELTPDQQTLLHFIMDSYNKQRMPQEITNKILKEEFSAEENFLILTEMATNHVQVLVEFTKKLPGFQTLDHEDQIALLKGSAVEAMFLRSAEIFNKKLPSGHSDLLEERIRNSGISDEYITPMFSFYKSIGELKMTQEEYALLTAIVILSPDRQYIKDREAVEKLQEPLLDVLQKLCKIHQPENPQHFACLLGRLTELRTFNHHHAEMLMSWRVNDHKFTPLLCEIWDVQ

`CO[C@@H]1[C@@H](OC(N)=O)[C@@H](O)[C@H](Oc2ccc3c(O)c(NC(=O)c4ccc(O)c(CC=C(C)C)c4)c(=O)oc3c2C)OC1(C)C`: the result in [1], in test [2], in [3], in [4], in test [8] and in test [9] was inactive. Besides, the molecule was called inactive in [10], in test [12], in [13], in test [14], in test [15] and in [17]. For the same molecule, the call in test [18], in test [19] and in [20] was inactive. Also, the Potency result in test [5], in [6], in test [7], in test [11] and in test [16] was “inactive” each time.

Take `COc1ccc2c(c1)C(=O)N(CCc1ccc(S(=O)(=O)NC(=O)NC3CCCCC3)cc1)C(=O)C2(C)C`: the outcome in [1], in test [2], in [3], in test [4], in test [8] and in test [10] was inactive. For the same molecule, the call in test [12], in [13], in test [14], in test [15], in test [17] and in [18] was inactive. The result in test [19] and in [20] was inactive. Also, the Potency entry in test [6], in [11] and in [16] was “inactive” throughout. For the same molecule, the Potency in test [7] was 26.6 µM (active).

With `CCCC/C=C\CCCCCCCCCC=O`, the result in test [1], in test [2], in [3], in test [8], in [9] and in [10] was inactive. In addition, the molecule was classed as inactive in test [12], in [13], in [14], in test [15], in test [17] and in test [18]. Besides, the molecule was called inactive in test [19] and in [20]. Further, the Potency entry in test [6], in test [7], in test [11] and in test [16] was “inactive” throughout.

As for `O=C(/N=N/C(=O)OCc1ccccc1)OCc1ccccc1`, the molecule was called inactive in test [1], in test [2], in test [3], in test [4], in test [8] and in [9]. Moreover, the molecule was classed as inactive in test [12], in test [13], in test [14], in [15], in test [17] and in test [18]. Besides, the molecule was classed as inactive in test [19] and in [20]. Further, the Potency result in test [6], in test [11] and in test [16] was “inactive” in each case.

Consider `CCOc1cc(NC(C)=O)ccc1C(=O)OC`, for which the molecule was classed as inactive in test [1], in [2], in [3], in test [4], in test [8] and in [12]. Further, the call in [13], in [14], in test [15], in [17], in test [18] and in test [19] was inactive. The molecule was classed as inactive in [20]. Further, the Potency result in test [7] and in test [16] was “inactive” each time.

Take `CCOC(=O)[C@H](CCc1ccccc1)N[C@@H](C)C(=O)N1C(=O)N(C)C[C@H]1C(=O)O`: the molecule was called inactive in test [1], in [2], in [3], in test [4], in [8] and in test [13]. The molecule was classed as inactive in test [14], in test [15], in test [17], in test [18], in [19] and in test [20]. The Potency entry in test [6], in [11] and in test [16] was “inactive” throughout.

Take `CCn1ccc(NS(=O)(=O)c2ccc(N)cc2)nc1=O`: the molecule was classed as inactive in [1], in test [2], in test [3], in test [4], in [8] and in test [9]. Also, the result in test [12], in test [13], in test [14], in test [15], in test [17] and in test [18] was inactive. For the same molecule, the result in [19] and in [20] was inactive. Further, the Potency result in test [6], in [11] and in test [16] was “inactive” in each case.
